MT1-MMP txn act: MT1-MMP promoter reporter activation – cell-based, luciferase luminescence, primary screen; HT1080 MT1-MMP promoter luciferase reporter, overnight; hits give high values; activation factor at 10 µM; hit rate 0.16% among 86,000;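 active means activation factor of at least 2 for MT1-MMP transcription at 10 µM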
ERa SRC1 inh: ERα–SRC-1 coactivator interaction inhibitors, primary screen, biochemical, TR-FRET, ERα LBD, estradiol-bound | Estrogen receptor (Homo sapiens), P03372 | TR-FRET ER-alpha LBD / SRC-1 peptide | inhibition, % at 25.6 µM | hit rate 1.7% among 86,000 | AID 629, 2007; in the data active means inhibition above about 50%;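 further: 0% = receptor plus peptide control and 100% = peptide only without receptor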
Target sequence (P03372 whole entry, looked up, the tested form may be a part): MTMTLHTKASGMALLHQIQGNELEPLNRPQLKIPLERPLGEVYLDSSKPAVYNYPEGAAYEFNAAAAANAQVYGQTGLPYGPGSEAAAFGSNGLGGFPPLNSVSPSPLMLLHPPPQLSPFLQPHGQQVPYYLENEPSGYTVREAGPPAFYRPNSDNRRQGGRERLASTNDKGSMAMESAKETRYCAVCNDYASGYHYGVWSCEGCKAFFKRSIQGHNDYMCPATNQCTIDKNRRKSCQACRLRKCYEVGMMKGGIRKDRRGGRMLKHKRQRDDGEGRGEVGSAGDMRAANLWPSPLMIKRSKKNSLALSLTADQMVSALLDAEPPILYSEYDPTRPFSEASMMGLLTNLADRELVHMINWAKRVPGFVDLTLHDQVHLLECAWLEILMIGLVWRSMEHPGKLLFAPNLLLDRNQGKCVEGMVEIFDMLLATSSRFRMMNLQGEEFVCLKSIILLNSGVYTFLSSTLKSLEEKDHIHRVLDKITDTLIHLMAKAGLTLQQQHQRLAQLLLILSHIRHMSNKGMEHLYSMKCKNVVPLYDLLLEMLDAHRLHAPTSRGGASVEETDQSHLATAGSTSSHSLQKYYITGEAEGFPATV
ERb coact inh: inhibitors of ERβ-SRC1 coactivator interaction, primary screen, biochemical, TR-FRET, ERβ LBD, SRC-1 peptide; inhibition, % at 25.6 µM; TR-FRET ER-beta LBD / SRC1-Cy5 peptide binding; receptor agonist-loaded with 1 µM estradiol; hit rate 1.3% among 86,000; Estrogen receptor beta (Homo sapiens), Q92731;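 active means compounds whose percent inhibition of the receptor-coactivator binding signal exceeds about 50% in the single-dose screen, limit read from the data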;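 further: 0% = receptor plus peptide wells without compound and 100% = peptide-only wells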
ERa coact pot: enhancers of ERα–SRC-1 coactivator binding, primary screen, biochemical, TR-FRET, ERα LBD, low estradiol. TR-FRET ERalpha-LBD/SRC-Cy5 coactivator binding, 2 h; 100 = basal binding, no effect. AID 639, 2007. hit rate 1.3% among 86,000. Estrogen receptor (Homo sapiens), P03372. coactivator binding (% of control), % at 25.6 µM; in the data active means activity above about 200%;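 further: binding measured in presence of low estradiol as agonist stimulus; 0% = peptide alone without receptor and 100% = receptor with peptide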
Smad3 FoxH1 inh: Smad3/FoxH1 peptide binding inhibitors, primary screen, biochemical, TR-FRET. Mothers against decapentaplegic homolog 3 (Homo sapiens), P84022. TR-FRET Smad3/Dy647-FoxH1 peptide binding, europium anti-His. inhibition, % at 25 µM. hit rate 0.29% among 88,000. AID 630, 2007;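 active means compounds that reduce the energy-transfer binding signal between the protein and its labelled peptide by more than half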;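 further: 0% = Smad3 plus labelled peptide maximal FRET and 100% = peptide-only background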
Calb biofilm kill: clotrimazole potentiators killing Candida biofilms, primary screen, with clotrimazole, Alamar Blue | C. albicans biofilm + clotrimazole | inhibition, % at 6 µM | hit rate 0.14% among 85,000 | AID 834, 2007;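 active means inhibition above 20%; inactive means inhibition below 20%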;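 further: preformed 24 hr biofilms exposed to compound for 48 hr; 0% = biofilm without compound and 100% = blank killed by clotrimazole plus chlorhexidine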
* marks the source's active call; other numbers are inactive results; / = no result given; [ ] = dose if it differs, or a comment. A selection: hits, their analogues and other compounds. The true share with any hit is near 3.8%.

SMILES | MT1-MMP txn act | ERa SRC1 inh | ERb coact inh | ERa coact pot | Smad3 FoxH1 inh | Calb biofilm kill
CCCCCCN(C(=O)CCCCCN1C(=O)NC(c2ccc(-c3ccccc3)cc2)C(C(=O)OCc2ccccc2)=C1C)C(C(=O)NCCCC)c1ccc(O)c(C(=O)OC)c1 (configuration not stated) | 1 | / | / | / | / | /
COc1ccc(C(C)=O)cc1COC(=O)c1c(C)noc1C | 1 | -6 | -4 | 133 | 12 | 7
O=C(Nc1nc(-c2nc3ccccc3s2)cs1)c1ccco1 | 1.4 | 31 | 40 | 288*[fluorescence artefact?] | -57 | 7
OC[C@@H]1CCC[C@H](n2cnc3c(=S)nc[nH]c32)O1 | / | / | / | / | 55* | /
COc1ccccc1CNC(=O)c1cnccn1 | 1 | 61*[fluorescence artefact?] | 37 | 94 | 22 | 2
CCOC(=O)c1ccc(-n2c(C)nc3c(cnn3-c3ccc(Cl)cc3)c2=O)cc1 | 1 | -7 | -3 | 95 | 7 | 34*
CC(C)(C)c1ccc(CN2CCN([C@H](c3ccccc3)c3ccc(Cl)cc3)CC2)cc1 | / | / | / | / | 10 | /
COC(=O)c1ccc(C(NC(=O)OCc2ccccc2)/C(I)=C/[C@@H](C)C(=O)O)cc1 (some centres not stated) | 1 | / | / | / | / | /
Cc1nc2c(F)c(F)c(C(F)(F)F)c(F)c2[nH]1 | 1.1 | 0 | 1 | 126 | -11 | 2
Cc1cc(C)c2c(N)c(C(=O)c3ccccc3)oc2n1 | 1.2 | 2 | -4 | 116 | 2 | 7
O=C(Nc1nc(=O)c2ccccc2s1)c1ccc(F)cc1 | / | 49 | 52*[fluorescence artefact?] | 188 | -16 | 10
CCOc1ccc(-c2nc(C#N)c(N3CCCCCC3)o2)cc1 | 1 | -4 | -9 | 90 | 9 | 21*
CC(C)(C)c1ccc(OCC(=O)O)c(Cl)c1 | / | / | / | / | 5 | /
COc1ccc(-c2coc3c(CN4CCCCC4)c(O)c(CN4CCCCC4)c(O)c3c2=O)cc1 | 1.2 | 67*[fluorescence artefact?] | 35 | 79 | 4 | 9
O=c1c2c3c(sc2nc2sc(C4CC4)nn12)CCCC3 | 2* | 11 | 12 | 234* | -9 | 5
CN(CC(=O)NC(c1ccccc1)c1ccccc1)Cc1nc2ccccc2c(=O)[nH]1 | 1.1 | 4 | 5 | 102 | 4 | -2
Cc1cc(Nc2ccccc2)nn1C(=O)c1ccccc1 | 1.2 | -4 | 7 | 84 | -6 | 9
Cc1noc(C)c1C(=O)NCc1ccco1 | 1.1 | -12 | 7 | 97 | -14 | -2
NC(N)=N/N=C/c1ccc(C2CCNCC2)cc1 | / | / | / | / | 50 | /
COC(=O)N1[C@H](Cc2ccccc2)C=C[C@]1(C)C(=O)NCc1ccc(C)o1 | 1 | / | / | / | / | /
Cc1ccc(NC(=O)Cc2nnc(SCC(=O)c3ccc(Br)cc3)n2C)cc1 | / | 4 | 19 | 201*[fluorescence artefact?] | 24 | 6
Cc1ccccc1Cn1ccc(NC(=O)c2cnn3c2NC(c2ccccc2)CC3C(F)(F)F)n1 (configuration not stated) | 1.2 | -7 | 2 | 104 | 13 | 4
Cc1noc(C)c1COc1ccc(C(=O)OCC(=O)N2c3ccccc3NC(=O)C2(C)C)cc1 | 1.3 | 73* | 68* | 54 | -14 | -4
O=C(O)CC[C@@H](C(=O)O)N1C(=O)[C@@H]2[C@@H]3CC[C@@H](C3)[C@@H]2C1=O | / | / | / | / | -1 | /
O=c1[nH]c2ccccc2c(=O)n1Cc1ccco1 | 1.1 | -2 | 63* | 98 | -1 | 6
SMILES | MT1-MMP txn act | ERa SRC1 inh | ERb coact inh | ERa coact pot | Smad3 FoxH1 inh | Calb biofilm kill
Cc1nc2c(Br)c3nc(C(F)(F)F)[nH]c3c(Br)c2[nH]1 | 0.9 | 38 | 74*[fluorescence artefact?] | 68 | 3 | -5
COc1cc2c3nnc(-c4ccc(F)cc4)c-3cn(Cc3ccc(F)cc3)c2cc1OC | / | 24 | 32 | 481*[fluorescence artefact?] | -12 | 14
COc1ccc(Cn2c(C)c(C)c(C#N)c2NC(=O)Nc2ccccc2)cc1 | 1.2 | 8 | 7 | 97 | 4 | 9
Cc1ccccc1OCC(O)Cn1nnc2ccccc21 (configuration not stated) | 2* | -21 | -11 | 106 | 1 | 7
CCn1c(CCCc2nc3c([nH]2)c(=O)n(C)c(=O)n3C)nc2c1c(=O)n(C)c(=O)n2C | / | / | / | / | 7 | /
O=C1CCC(=O)N1c1cccc(-c2nc3ccccc3o2)c1 | 1.3 | -4 | -3 | 137 | -1 | 3
O=C1c2cccnc2C(=O)N1c1cccc(-c2nc3ccccc3o2)c1 | 0.9 | 53*[fluorescence artefact?] | 33 | 59 | -10 | 8
NC(N)=NC(N)=Nc1ccc(C(=O)O)cc1 | / | / | / | / | 3 | /
CCC(=O)/C=C1/Sc2ccccc2N1CC | 1 | -11 | -2 | 118 | 17 | 7
CC1CC(C(F)(F)C(F)(F)F)n2nc(C(=O)O)cc2N1 (configuration not stated) | 1.1 | 64* | 76*[fluorescence artefact?] | 29 | 3 | 1
Cc1cccc(NC(=O)c2c(O)c3cccc4c3n(c2=O)CC4)c1 | 1.8 | 34 | 28 | 217*[fluorescence artefact?] | 26 | 11
O=CNC(=O)c1ccccc1C(=O)O | 1.3 | -4 | -4 | 103 | 2 | 6
O=C1N=C(N2CCOCC2)S/C1=C1\C(=O)N(Cc2ccccc2)c2ccc(Br)cc21 | 1.3 | 93*[fluorescence artefact?] | 44 | 34 | -4 | 7
COC(=O)[C@@]1(Cc2ccc(F)cc2)[C@H]2c3cc(C(=O)N(C)C)n(Cc4ccc(OC(F)(F)F)cc4)c3C[C@H]2CN1C(=O)c1ccccc1 | 1.1 | / | / | / | / | /
Cc1sc2ncnc(Sc3nnnn3-c3ccccc3)c2c1C | 1.1 | 18 | 9 | 202*[fluorescence artefact?] | -5 | 4
Cn1c(=O)c2c(nc(CN3CCN(Cc4ccccc4)CC3)n2Cc2ccccc2)n(C)c1=O | 1.1 | -3 | -7 | 98 | -4 | 20*
CCC(CC)C(=O)NCCc1cc2cc(C)c(C)cc2[nH]c1=O | 1.1 | -6 | -3 | 111 | 0 | 4
O=c1c2c3c(sc2nc2sc(CN4CCCCC4)cn12)CCCC3 | 1.3 | 51*[fluorescence artefact?] | 29 | 268*[fluorescence artefact?] | 21 | 4
COc1ccccc1OCc1nnc(SCC(=O)c2cc(Cl)ccc2OC)o1 | 1 | 1 | -3 | 322*[fluorescence artefact?] | 3 | 0
CCOc1ccccc1C(=O)N1CCN=C1SC | 1.5 | -2 | 87* | 90 | 1 | 11
O=C(O)c1ccc(NS(=O)(=O)Cc2ccccc2)cc1 | / | / | / | / | -2 | /
O=C(O)Cc1[nH]cnc1C(=O)O | / | / | / | / | 9 | /
O=C(CCN1CCOCC1)Nc1ccc(F)cc1F | / | / | / | / | -8 | /
C=CCOC(=O)c1[nH]c2c(c1C)C(=O)CC(c1ccco1)C2 (configuration not stated) | 0.4 | 38 | 43 | 135 | -1 | 11
COc1ccccc1NC(=O)COc1ccc(C(=O)OCC(=O)N2CCCC2=O)cc1OC | 1.1 | -5 | 12 | 349*[fluorescence artefact?] | 0 | 2
Cc1cc(NC(=O)CS(=O)(=O)c2cn(Cc3ccccc3Cl)c3ccccc23)no1 | 1 | 15 | 14 | 660*[fluorescence artefact?] | -6 | 4
Oc1ccc(-c2nc(-c3ccc(O)c(O)c3)cs2)cc1 | 0.8 | 68*[fluorescence artefact?] | 82* | 19 | 18 | 2
